Source: PubChem BioAssay (NCI)
About 79,000 compounds went through this panel and 15% of them were active in at least one assay; those are over-represented in the sample as a whole. Unmarked numbers belong to inactive results. Calls of active or inactive are those of the source. Rule as the data show it: active = growth inhibition above about 70%; inactive = the rest.

Experiment: NCI Yeast Anticancer Drug Screen. Data for the sgs1 mgt1 strain (AID 161);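 also: 0% = growth of cultures given vehicle only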
Details: S. cerevisiae sgs1 mgt1 strain, stronger effect = higher value
Procedure: Growth inhibition of yeast strains with defined genetic alterations is measured as a screen for potential anti-cancer activity. Selected strains with alterations in DNA damage repair or cell cycle control were exposed to compounds and growth inhibition was measured relative to vehicle treated controls. The strain used in this assay is sgs1 mgt1

[1] = at 5.0 µM (retest, dose inferred, filed as 0.5)
[2] = at 50.0 µM (retest, dose inferred, filed as 5.0)

In the case of `O=[N+]([O-])c1ccc2c(N=Nc3ccc4ccccc4c3O)c(O)cc(S(=O)(=O)O)c2c1`, the growth inhibition [1] is reported as 17%, the growth inhibition [2] is reported as 29% and the growth inhibition (at 50.0 µM) is reported as 74.7% (active).
With `CC(=O)c1cc(-c2ccccc2)nc2ccccc12` the growth inhibition [1] was 12%, the growth inhibition [2] was 80% (active) and the growth inhibition (at 50.0 µM) was 98.2% (active).
For `CCOC(=O)CC(NC(=O)c1[nH]cnc1/N=N/N(C)C)C(=O)OCC` (configuration not stated), the growth inhibition [1] was -16%, the growth inhibition [2] was 95% (active) and the growth inhibition (at 50.0 µM) was 90.6% (active).
In the case of `CC(C)C(NC(=O)/C=C\c1ccccc1)C(=O)O` (configuration not stated), the growth inhibition [1] is reported as -5%, the growth inhibition [2] is reported as -7% and the growth inhibition (at 50.0 µM) is reported as 93.5% (active).
In the case of `O=C(N/C(=C\c1ccccc1Cl)c1nc2ccccc2s1)c1ccccc1`, the growth inhibition [1] is reported as 54%, the growth inhibition [2] is reported as 99% (active) and the growth inhibition (at 50.0 µM) is reported as 99.2% (active).
With `Cc1ccc(S(=O)(=O)Nc2ccccc2Cl)cc1` the growth inhibition [1] was 7%, the growth inhibition [2] was 99% (active) and the growth inhibition (at 50.0 µM) was 96.5% (active).
With `COC(OC)(c1ccccc1)C(I)I` the growth inhibition [1] was 100% (active), the growth inhibition [2] was 100% (active) and the growth inhibition (at 50.0 µM) was 99.3% (active).
In the case of `NC(=S)N/N=C\c1nccc2c(C(F)(F)C(F)(F)C(F)(F)F)cccc12`, the growth inhibition [1] is reported as 39%, the growth inhibition [2] is reported as 69% and the growth inhibition (at 50.0 µM) is reported as 74% (active).
For `FC(F)(F)C(C1=NC(C(F)(F)F)(C(F)(F)F)N=C(N2CCOCC2)O1)C(F)(F)F`, the growth inhibition [1] was 20%, the growth inhibition [2] was 48% and the growth inhibition (at 50.0 µM) was 30.4%.
With `COCC1C(=O)c2cc3c(cc2C12C=CC1(C=C2)OCCO1)OCO3` (configuration not stated) the growth inhibition [1] was 35%, the growth inhibition [2] was -2% and the growth inhibition (at 50.0 µM) was 92.8% (active).
For `Oc1ccc2ccc3ccccc3c2c1`, the growth inhibition [1] was 5%, the growth inhibition [2] was 99% (active) and the growth inhibition (at 50.0 µM) was 99.5% (active).
In the case of `O=Nc1ccccc1N=O`, the growth inhibition [1] is reported as 59%, the growth inhibition [2] is reported as 99% (active) and the growth inhibition (at 50.0 µM) is reported as 99.2% (active).
For `CCC[CH2][Ge]([CH2]CCC)([CH2]CCC)[O]C(C)=O`, the growth inhibition [1] was 4%, the growth inhibition [2] was 21% and the growth inhibition (at 50.0 µM) was 61.8%.
For `Cc1occc1C(=S)Nc1ccc(Cl)c(C(=O)OCC2CC2)c1`, the growth inhibition [1] was -15%, the growth inhibition [2] was -3% and the growth inhibition (at 50.0 µM) was 81.4% (active).
